Activity calls are given as the source filed them. Unless noted, no rule for the calls is given here.

Experiment [1] relates to Wnt5a (protein binding on small-molecule microarray). The experiment can be described thus: small molecules binding Wnt5a protein – biophysical, small-molecule microarray, 635/667 nm fluorescence, primary screen (AID 1142).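 Also: fluorescence read at 667 nm with signal to noise per printed feature.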 The note with it: 635 nm fluorescence, higher = more signal.
Experiment [2] in a line: ATP-based viability of Huh7 replicon cells – cell-based, CellTiter-Glo luminescence, basal, 48 h, cytotoxicity control for HCV replication inhibitor project, primary screen (AID 1143).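 Also: Huh7 hepatoma cells carrying a hepatitis C replication reporter with no stimulus; test concentration not given here.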 The note with it: higher = more signal, called active from +8 up or from −8 down. Background: Replicon systems follow genome replication, usually without infectious particles.
Experiment [3] can be described thus: Pseudomonas biofilm growth suppression – PAO1 strain, BacTiter-Glo luminescence, LB-PBS, primary screen (AID 1144). The note with it: P. aeruginosa PAO1 biofilm, 12 h, higher = more signal.
A short description of experiment [4]: basal CRE-LacZ reporter activity in PC12 – cell-based, unstimulated, primary screen (AID 1145). The note with it: no forskolin, luminescence, 4.5 h, higher = more signal, called active from +8 up or from −8 down.
Experiment [5] is described as follows: forskolin-driven CRE-LacZ activity in PC12 – cell-based, CRE-LacZ reporter, forskolin-stimulated, primary screen (AID 1146).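 Also: PC12 cells with 6xCRE LacZ reporter stimulated by forskolin 10 µM; beta-galactosidase reporter signal reflecting CREB driven transcription.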 To be noted: luminescence, 4.5 h, higher = more signal, called active from +8 up or from −8 down.
For experiment [6], the target named is Streptavidin (Streptomyces avidinii) (UniProt P22629). The experiment is described as follows: compounds binding control protein streptavidin – biophysical, small-molecule microarray, 635/667 nm fluorescence, artefact control for SMM compound annotation, primary screen (AID 1147).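 Also: signal reflects streptavidin binding to arrayed compounds as a control protein.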 The note with it: higher = more signal.
A short description of experiment [7]: probe aInhba binding on compound microarray – biochemical, small-molecule microarray, 635/667 nm fluorescence, primary screen (AID 1148).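 Also: score merges 667nm spot fluorescence with signal-to-noise for antibody binding to printed compounds.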 To be noted: higher = more signal.
Experiment [8] has as its target Torsin-1A (Homo sapiens) (UniProt O14656). The experiment is described as follows: TOR1A wild-type binding on microarray – cell lysate, small-molecule microarray, lysate, 635/667 nm, primary screen (AID 1149). The note with it: COS7 hTOR1A-WT lysate, 635 nm fluorescence, higher = more signal.
Experiment [9] has the same target. The experiment is described as follows: torsin A mutant lysate binding on microarrays – cell lysate, small-molecule microarray, COS7 lysate, 635/667 nm fluorescence, primary screen (AID 1150).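 Also: score pools 667 nm emission and signal to noise measuring lysate protein binding.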 The note with it: COS7 hTOR1A mutant lysate, 635 nm fluorescence, higher = more signal.
For experiment [10], the system named is Sonic hedgehog protein (Shh). The experiment is described as follows: Sonic hedgehog microarray binding compounds – biochemical, small-molecule microarray, 635/667 nm fluorescence, primary screen (AID 1151).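 Also: Shh protein binding to compounds spotted on small-molecule microarray slides; score combines spot fluorescence intensity with signal-to-noise across triplicate slides.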 The note with it: 635 nm fluorescence, higher = more signal.
The nature of experiment [11]: optical density shifts of acrAB sulA E. coli – strain DRC41, OD650, 48 h, E. coli filamentation inducer project, primary screen (AID 1152).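 Also: E. coli MC1000 strain DRC41 lacking acrAB efflux pump and sulA.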 The note with it: higher = more signal, called active from +8 up or from −8 down.
Experiment [12] in a line: probe aLefty1 binding on compound microarray – biochemical, small-molecule microarray, 635/667 nm fluorescence, primary screen (AID 1153).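 Also: score merges spot fluorescence with signal-to-noise ratio from the scanned slide images.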 To be noted: higher = more signal.
Experiment [13] can be described thus: plasmodial surface anion channel blockers, osmotic lysis – cell-based, P. falciparum Indochina, OD700, 1 h, primary screen (AID 1154). The note with it: P. falciparum Indochina infected RBC osmotic lysis, higher = more signal, called active from +8 up or from −8 down.
Experiment [14] can be described thus: plasmodial surface anion channel blockers, osmotic lysis – cell-based, P. falciparum Indochina, OD700, 2 h, primary screen (AID 1155).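 Also: lysis reports solute entry through the parasite surface anion channel PSAC.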 The note with it: P. falciparum Indochina infected erythrocytes, higher = more signal, called active from +8 up or from −8 down.
A short description of experiment [15]: changes in parasitized red cell lysis, either direction – P. falciparum Indochina, OD700, 3 h, PSAC antagonist project, primary screen (AID 1156). To be noted: P. falciparum-infected erythrocytes, osmotic lysis, higher = more signal, called active from +8 up or from −8 down.
Experiment [16] in a line: plasmodial surface anion channel blockers, osmotic lysis – cell-based, P. falciparum Indochina, OD700, 18 h, primary screen (AID 1157). The note with it: P. falciparum Indochina infected erythrocytes, osmotic lysis OD700, 18 h; higher = more signal, called active from +8 up or from −8 down.
Experiment [17] is described as follows: S6 kinase pathway phospho-S6 level changes – cell-based, A549, cytoblot, luminescence, serum-stimulated, primary screen (AID 1158).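 Also: serum-stimulated A549 lung adenocarcinoma cells; signal is phosphorylated S6 detected by cytoblot immunostaining with HRP secondary.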 The note with it: 5 h, higher = more signal.
Experiment [18] addresses NADPH oxidase 2 (Homo sapiens) (UniProt P04839). The experiment is described as follows: compounds shifting NOX2 Amplex Red fluorescence – cell-based, HEK293-NOX2, PMA-stimulated, NOX inhibitor project, primary screen (AID 1159). Also: test concentration not given here. To be noted: 45 min, higher = more signal, called active from +8 up or from −8 down.
Experiment [19] has as its target NADPH oxidase 4 (Homo sapiens) (UniProt Q9NPH5). The experiment is described as follows: compounds shifting NOX4 Amplex Red fluorescence – cell-based, HEK293-NOX4, tetracycline-induced, NOX inhibitor project, primary screen (AID 1160). The note with it: HEK293-NOX4, Amplex Red H2O2 fluorescence, 45 min; higher = more signal, called active from +8 up or from −8 down.

In experiment [20] the target is NADPH oxidase 5 (Homo sapiens) (UniProt Q96PH1). The experiment can be described thus: compounds shifting NOX5 Amplex Red fluorescence – cell-based, HEK293-NOX5, NOX inhibitor project, primary screen (AID 1161). To be noted: HEK293-NOX5, ionomycin, 45 min, higher = more signal.
Sequence of NADPH oxidase 5 (Homo sapiens) (Q96PH1 whole entry, looked up): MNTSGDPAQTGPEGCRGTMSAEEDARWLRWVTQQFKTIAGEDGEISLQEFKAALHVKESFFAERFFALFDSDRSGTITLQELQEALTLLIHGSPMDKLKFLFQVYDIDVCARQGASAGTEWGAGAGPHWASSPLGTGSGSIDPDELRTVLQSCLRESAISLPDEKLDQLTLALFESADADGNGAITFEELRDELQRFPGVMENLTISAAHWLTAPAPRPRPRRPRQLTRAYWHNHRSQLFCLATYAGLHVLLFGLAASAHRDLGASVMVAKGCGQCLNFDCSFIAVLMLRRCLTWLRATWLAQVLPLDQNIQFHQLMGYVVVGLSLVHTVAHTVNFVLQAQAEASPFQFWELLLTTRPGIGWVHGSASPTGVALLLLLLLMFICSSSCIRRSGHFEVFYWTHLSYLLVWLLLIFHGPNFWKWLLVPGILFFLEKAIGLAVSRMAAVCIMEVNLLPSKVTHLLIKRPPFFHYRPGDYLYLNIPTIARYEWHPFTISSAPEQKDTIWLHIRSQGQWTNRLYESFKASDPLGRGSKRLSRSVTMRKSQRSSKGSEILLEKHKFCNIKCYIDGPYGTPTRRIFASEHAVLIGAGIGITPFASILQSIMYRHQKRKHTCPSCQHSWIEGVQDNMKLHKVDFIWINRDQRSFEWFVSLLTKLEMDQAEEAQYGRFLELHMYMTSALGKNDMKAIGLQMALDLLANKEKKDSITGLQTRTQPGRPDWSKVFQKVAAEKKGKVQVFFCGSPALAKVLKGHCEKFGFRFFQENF

Sequence of NADPH oxidase 2 (Homo sapiens) (P04839 whole entry, looked up): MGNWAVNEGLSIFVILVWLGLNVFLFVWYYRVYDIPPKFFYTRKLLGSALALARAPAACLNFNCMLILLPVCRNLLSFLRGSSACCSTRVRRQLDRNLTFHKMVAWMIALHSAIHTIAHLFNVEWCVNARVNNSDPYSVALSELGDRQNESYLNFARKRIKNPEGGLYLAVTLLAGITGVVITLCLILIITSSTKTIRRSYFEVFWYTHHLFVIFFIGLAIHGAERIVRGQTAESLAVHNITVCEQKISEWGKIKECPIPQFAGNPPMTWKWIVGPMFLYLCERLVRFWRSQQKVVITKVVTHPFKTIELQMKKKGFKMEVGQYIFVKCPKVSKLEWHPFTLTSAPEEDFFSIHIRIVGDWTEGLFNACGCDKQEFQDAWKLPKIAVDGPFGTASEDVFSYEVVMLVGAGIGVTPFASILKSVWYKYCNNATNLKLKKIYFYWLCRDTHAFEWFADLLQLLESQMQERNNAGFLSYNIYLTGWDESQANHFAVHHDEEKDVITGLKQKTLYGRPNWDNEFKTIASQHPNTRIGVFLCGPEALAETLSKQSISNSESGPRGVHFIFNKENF
Sequence of Streptavidin (Streptomyces avidinii) (P22629 whole entry, looked up): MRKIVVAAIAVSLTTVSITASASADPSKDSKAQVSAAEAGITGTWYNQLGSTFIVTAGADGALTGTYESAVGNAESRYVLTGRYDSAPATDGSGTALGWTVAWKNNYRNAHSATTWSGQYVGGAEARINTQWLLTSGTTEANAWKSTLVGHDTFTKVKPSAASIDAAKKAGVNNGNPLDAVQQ
Sequence of Torsin-1A (Homo sapiens) (O14656 whole entry, looked up): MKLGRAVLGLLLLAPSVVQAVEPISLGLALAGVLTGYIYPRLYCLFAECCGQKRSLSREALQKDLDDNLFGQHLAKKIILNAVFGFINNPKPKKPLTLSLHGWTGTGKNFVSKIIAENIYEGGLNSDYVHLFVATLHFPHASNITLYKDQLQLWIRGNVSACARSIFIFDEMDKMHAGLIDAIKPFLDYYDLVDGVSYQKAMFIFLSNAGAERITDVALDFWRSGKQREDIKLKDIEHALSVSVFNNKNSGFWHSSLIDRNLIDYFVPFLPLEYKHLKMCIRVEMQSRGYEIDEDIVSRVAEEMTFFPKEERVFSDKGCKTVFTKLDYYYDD
Sequence of NADPH oxidase 4 (Homo sapiens) (Q9NPH5 whole entry, looked up): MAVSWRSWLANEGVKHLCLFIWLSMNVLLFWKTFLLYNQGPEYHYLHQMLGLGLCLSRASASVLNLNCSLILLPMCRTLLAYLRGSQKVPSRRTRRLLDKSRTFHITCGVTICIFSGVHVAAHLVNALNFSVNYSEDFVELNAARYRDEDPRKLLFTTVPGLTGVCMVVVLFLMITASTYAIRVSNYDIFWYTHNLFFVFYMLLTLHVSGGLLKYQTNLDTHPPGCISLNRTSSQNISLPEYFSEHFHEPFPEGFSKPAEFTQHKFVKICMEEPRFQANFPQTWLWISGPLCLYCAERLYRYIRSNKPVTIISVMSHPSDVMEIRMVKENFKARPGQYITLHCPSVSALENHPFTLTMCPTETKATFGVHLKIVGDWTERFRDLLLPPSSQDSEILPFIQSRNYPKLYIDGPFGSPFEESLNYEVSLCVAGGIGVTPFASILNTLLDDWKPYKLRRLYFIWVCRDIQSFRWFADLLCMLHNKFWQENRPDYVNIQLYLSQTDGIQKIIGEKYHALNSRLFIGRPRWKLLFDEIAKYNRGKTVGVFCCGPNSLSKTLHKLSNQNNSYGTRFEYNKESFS

For `COC(=O)C(CC#Cc1ccc2c(c1)[C@]1(C(=O)N2)[C@H](c2ccc(OCCO)cc2)N2[C@H](c3ccccc3)[C@H](c3ccccc3)OC(=O)[C@H]2[C@@H]1C(=O)N1CCc2cc(OC)c(OC)cc2C1)C(=O)OC`, the composite z-score is 0.714 in [1]; 1.52 in experiment [6]; 0.542 in [7]; 0.668 with Torsin-1A (Homo sapiens) [8]; 0.623 in the experiment with Torsin-1A (Homo sapiens) [9]; 1.91 in experiment [10]. In experiment [12], the composite z-score is 1.08. Moreover, the z-score is -0.6 (inactive) in experiment [2]; 0.188 (inactive) in experiment [3]; -0.0688 (inactive) in experiment [4]; 2.19 (inactive) in experiment [5]; -0.339 (inactive) in [11]; 3.44 (inactive) in experiment [13]. Moreover, the z-score in experiment [14] was 1.89 (inactive); in experiment [15], 0.506 (inactive); in [16] it was 0.754 (inactive); in [17], -0.214; in experiment [18] it was 1.13 (inactive); in [19], 0.632 (inactive). The z-score in experiment [20] stood at 1.96.

As to `O=C(OCc1ccccc1)C1=CCC2c3[nH]c4ccccc4c3C(=O)C1N2S(=O)(=O)c1ccccc1[N+](=O)[O-]` (stereo not given), the composite z-score was determined as 0.794 in experiment [1]; 0.745 in experiment [6]; 0.11 in experiment [7]; 0.498 in the experiment with Torsin-1A (Homo sapiens) [8]; 0.497 with Torsin-1A (Homo sapiens) [9]; 0.488 in experiment [10]. In addition, the composite z-score in experiment [12] is -0.192. Besides, the z-score in experiment [2] is -1.26 (inactive); in experiment [3], -0.00859 (inactive); in experiment [4], -0.0137 (inactive); in experiment [5], -0.451 (inactive); in experiment [11] it was -1.33 (inactive); in [13], 7.08 (inactive). In addition, the z-score in [14] is 2.13 (inactive); in [15], 0.105 (inactive); in experiment [16] it was 1.1 (inactive); in experiment [17] it was -0.605; in experiment [18], 0.663 (inactive); in [19], -0.294 (inactive). Also, the z-score in experiment [20] is -1.97.

On to `CCOC(=O)C1=C[C@@H](C(C)(C)C)N(S(=O)(=O)c2ccc(C)cc2)[C@H]1c1ccc(F)cc1`, for which the composite z-score came out at 0.219 in experiment [1]; 1.1 in experiment [6]; 0.255 in experiment [7]; 0.159 with Torsin-1A (Homo sapiens) [8]; 0.575 in the experiment with Torsin-1A (Homo sapiens) [9]; 0.584 in experiment [10]. Besides, in [12], the composite z-score is -0.0162. The z-score in experiment [2] is -3.79 (inactive); in experiment [3], 0.673 (inactive); in [4], 0.0423 (inactive); in [5] it was 0.81 (inactive); in experiment [11], -1.68 (inactive); in experiment [13] it was 0.957 (inactive). The z-score in experiment [14] is 0.716 (inactive); in experiment [15] it was -0.862 (inactive); in experiment [16] it was 0.634 (inactive); in experiment [17] it was -0.827; in [18] it was -0.829 (inactive); in [19] it was -0.217 (inactive). Moreover, in [20], the z-score came to 0.821.

As for `C=CCN1C(=O)[C@@]2(CC=C)N=C(c3ccc(OCCCO)cc3)O[C@H]2c2ccccc21`, the composite z-score came to 1.39 in experiment [1]; 0.26 in [6]; 0.33 in [7]; 0.537 with Torsin-1A (Homo sapiens) [8]; 0.658 in the experiment with Torsin-1A (Homo sapiens) [9]; 1.47 in [10]. Also, the composite z-score in experiment [12] is 0.547. The z-score is -3.88 (inactive) in experiment [2]; -0.776 (inactive) in [3]; 1.13 (inactive) in experiment [4]; -2.04 (inactive) in experiment [5]; 1.92 (inactive) in experiment [11]; 34.5 (active) in experiment [13]. For the same molecule, the z-score in experiment [14] is 30.9 (active); in experiment [15], 3.11 (inactive); in experiment [16] it was 9.88 (active); in experiment [17] it was 1.63; in [18], -2.21 (inactive); in [19], 0.796 (inactive). In addition, the z-score in experiment [20] was -0.809.

As for `C#C[C@H](O[Si](C#Cc1ccc(Oc2ccccc2)cc1)(C(C)C)C(C)C)c1ccccc1`, the composite z-score was 0.0942 in [1]; 0.145 in [6]; -0.082 in [7]; 1.38 with Torsin-1A (Homo sapiens) [8]; 0.122 with Torsin-1A (Homo sapiens) [9]; 0.21 in [10]. Further, the composite z-score in experiment [12] is -0.104. Further, the z-score in [2] is -0.868 (inactive); in [3], -0.0203 (inactive); in [4], 0.498 (inactive); in [5], 1.7 (inactive); in experiment [11] it was -0.425 (inactive); in [13], 0.353 (inactive). In addition, the z-score is 0.787 (inactive) in [14]; -2.03 (inactive) in experiment [15]; -0.206 (inactive) in experiment [16]; -0.305 in experiment [17]; -1.03 (inactive) in [18]; -2.59 (inactive) in experiment [19]. Besides, the z-score in experiment [20] is -3.04.

Source of the values: PubChem BioAssay.
